M1 ag parental: counter-screen for M1 agonists: effect in parental CHO-K1 cells; Fluo-8 calcium fluorescence; scaled to maximal ATP response, vehicle zero; activation, % at 3 µM; 360,000 tested, 0.48% active; AID 602248; in the data active = activation above about 15%;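 also: untransfected CHO-K1 host cells lacking M1 receptor as counterscreen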
CHRM4 antagonist: antagonists of human muscarinic M4 receptor (CHRM4); P08173; CHO-hM4 cells, ACh EC80, Fluo-8 calcium fluorescence; inhibition, % at 3 µM; 360,000 tested, 0.73% active;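 active = inhibition above its plate's cutoff, the mean inhibition of sample wells plus 3 SD, cut at about 27% in these data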;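 also: 0% = acetylcholine EC80 with DMSO and 100% = DMSO without agonist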
Target sequence (P08173 whole entry, looked up): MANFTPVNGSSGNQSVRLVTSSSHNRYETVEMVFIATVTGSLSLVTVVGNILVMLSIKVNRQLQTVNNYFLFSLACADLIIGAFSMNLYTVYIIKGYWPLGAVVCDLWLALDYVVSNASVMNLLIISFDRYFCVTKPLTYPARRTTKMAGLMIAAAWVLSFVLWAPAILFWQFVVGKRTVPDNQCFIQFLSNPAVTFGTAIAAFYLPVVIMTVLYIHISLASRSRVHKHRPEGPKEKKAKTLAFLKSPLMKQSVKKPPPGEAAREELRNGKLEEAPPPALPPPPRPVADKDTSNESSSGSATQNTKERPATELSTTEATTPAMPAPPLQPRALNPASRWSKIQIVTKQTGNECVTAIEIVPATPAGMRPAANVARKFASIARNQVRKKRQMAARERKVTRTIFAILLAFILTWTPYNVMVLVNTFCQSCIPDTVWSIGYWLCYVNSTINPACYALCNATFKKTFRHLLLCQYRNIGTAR
CHRM4 PAM: CHRM4 positive allosteric modulation. P08173. CHO-K1 hM4/Gqi5, Fluo-8 calcium fluorescence, ACh EC20; 0% = ACh EC20, 100% = maximal ACh. activation, % at 3 µM. 360,000 tested, 0.4% active. AID 624126;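 active = activation above its plate's cutoff, the mean activation of sample wells plus 3 SD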
M1 PAM parental: counter-screen for M1 PAMs: effect in parental CHO-K1 cells; ATP EC20, Fluo-8 calcium fluorescence; 0% at ATP EC20, 100% at ATP max; activation, % at 3 µM; 360,000 tested, 0.02% active; AID 602247;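 active = activation above the run cutoff, the mean activation of all test compounds plus 3 SD, cut at about 40% in these data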;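 also: peak over basal fluorescence ratio in a 140 s read after ATP addition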
CHO-K1 Ca antag: M1 antagonist counterscreen hit in parental CHO-K1 cells; AID 602250; 360,000 tested, 0.6% active; ATP-induced calcium, Fluo-8 fluorescence; inhibition, % at 3 µM;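 active = inhibition above a per-plate cutoff, the plate's mean sample inhibition plus 3 SD, cut at about 24% in these data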;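 also: 0% = DMSO plus EC80 ATP and 100% = DMSO alone without ATP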
M4 ag: CHRM4 agonism in calcium assay | P08173 | CHO-K1 hM4/Gqi5, Fluo-8 calcium fluorescence; vehicle 0%, full acetylcholine response 100% | activation, % at 3 µM | 360,000 tested, 0.14% active;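 active = activation above the run mean over all test wells plus 3 SD, cut at about 32% in these data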;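 also: peak over basal fluorescence ratio per well then scaled between controls; 0% = DMSO wells and 100% = acetylcholine at EC100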
Starred values were filed as active, the others as inactive; · = no result shown. Only some compounds are listed: those with a hit (about 2% of all), similar ones and a draw of the others.

SMILES | M1 ag parental | CHRM4 antagonist | CHRM4 PAM | M1 PAM parental | CHO-K1 Ca antag | M4 ag
COc1ccccc1C(=O)NC(=O)COC(=O)c1cc[n+]([O-])cc1 | 1.1 | 4.0 | 5.1 | -5.4 | -1.5 | 1.1
COC(=O)C(NC(=O)c1ccccc1Cl)(Nc1ncc(S(=O)(=O)c2ccc([N+](=O)[O-])cc2)s1)C(F)(F)F (centres undefined) | 10.2 | -5.8 | -8.1 | 17.7 | 2.5 | 13.4
Cc1ccccc1OCC(=O)OC(C)C(=O)NC1CCCC1 (centres undefined) | -0.4 | 8.5 | -0.3 | -10.8 | -3.6 | 0.3
COc1ccc(COC(=O)N/N=C/c2cccs2)cc1 | -0.2 | 6.3 | -3.7 | -8.7 | 0.8 | 0.0
COc1ccc(C)cc1Nc1n[n+](-c2ccccc2)c(-c2c(OC)ccc3ccccc23)s1 | 16.3* | 16.5 | -6.2 | 0.8 | 16.2 | 21.1
CC(NS(=O)(=O)OCC(Cl)(Cl)Cl)c1ccc(C(C)(C)C)cc1 (centres undefined) | -0.5 | 44.9* | -13.0 | -15.6 | -3.2 | 3.7
COc1ccc(C2C(C(=O)NCc3ccccn3)CCC(=O)N2c2cc(OC)c(OC)c(OC)c2)cc1 (centres undefined) | 0.9 | -3.3 | -0.6 | 16.0 | -13.2 | -0.3
O=C(NC(c1ccc(-c2ccccc2)cc1)c1cnccn1)C1CCN(Cc2ccc(Oc3ccccc3)cc2)CC1 (centres undefined) | 3.2 | 6.1 | -11.4 | 9.1 | 7.0 | 8.2
COC(=O)c1ccc2nc(NC(=O)C(C)(C)C)sc2c1 | 16.8* | -0.8 | -5.2 | 7.1 | 8.0 | 3.2
O=C(O)CN1C(=O)NC2NC(=O)NC21 (centres undefined) | 0.6 | -0.8 | 7.9 | 6.8 | -14.6 | 1.5
Cc1ccccc1OCC(=O)Nc1ccc(N2CCN(C(=O)c3ccco3)CC2)cc1 | 14.6 | 11.5 | -20.0 | -28.4 | 3.9 | 30.8
Cc1ccc(NC(=O)C2CCN(S(=O)(=O)c3ccc(N4CCCC4=O)cc3)CC2)cc1Cl | 15.6* | 23.7 | -10.1 | -9.9 | 31.6* | 19.1
CCc1[nH]nc(C(=O)N2CCCC(C(=O)c3cccc(C(F)(F)F)c3)C2)c1C (centres undefined) | 15.5* | -7.3 | 0.9 | 4.5 | -10.5 | 10.3
O=C1c2[nH]nc(-c3ccccc3O)c2C(c2ccc(F)cc2)N1Cc1ccco1 (centres undefined) | 0.9 | 5.0 | -6.7 | 25.6 | -8.2 | -1.3
Cc1cc(C)c(-c2csc(NC(=O)C3=COCCO3)n2)c(C)c1 | 0.1 | -11.7 | -7.0 | 26.9 | -6.1 | 2.8
CCCCCCCC(O)CC(CC1CCCCC1)C(=O)NN (centres undefined) | 0.6 | 14.9 | 33.7* | 24.4 | -10.4 | 1.1
CN1C(=O)[C@@](O)(c2cn(C)c3ccccc23)c2cc(F)ccc21 | · | -22.3 | 4.2 | · | · | 3.0
[N-]=[N+]=NC(c1ccccc1)C(NC(=O)c1cc(C(F)(F)F)cc(C(F)(F)F)c1)c1ccccc1 (centres undefined) | 4.0 | 30.7* | -13.1 | 7.1 | 5.4 | 17.5
COc1ccc2c(c1)-c1nc(NC(=O)c3ccco3)sc1CC2 | 1.7 | -8.8 | -0.2 | 12.2 | 0.2 | 6.2
CNC(=O)/C(C#N)=C/c1ccc(-c2ccccc2[N+](=O)[O-])o1 | 0.0 | -2.4 | -1.4 | -18.4 | 27.0* | 2.4
CC(C)NC(=O)c1ccc(CN2CCC(Cc3ccccc3)CC2)cc1 | 1.0 | 66.9* | -16.3 | 0.9 | -3.0 | 1.1
COCc1nc2ccccc2n1CCc1ccccc1 | -0.1 | 0.8 | -3.1 | -10.1 | 26.4* | -0.2
COc1ccc(OC)c(NC(=O)Nc2ccc3[nH]ccc3c2)c1 | -0.7 | -3.2 | 2.7 | -8.1 | 58.9* | 1.2
CCOC(=O)C1=C(C)NC(=O)/C1=C\N(C)C | 0.0 | -0.7 | 0.2 | -14.5 | 28.2* | 1.4
CCCCCC(C)NC(=O)CN1C(=O)NC(C)(c2ccc3ccccc3c2)C1=O (centres undefined) | 0.1 | -14.9 | 23.0* | 12.3 | 2.6 | 3.5
SMILES | M1 ag parental | CHRM4 antagonist | CHRM4 PAM | M1 PAM parental | CHO-K1 Ca antag | M4 ag
CCOc1cc(CNCCSc2nnnn2C)cc(Br)c1OCc1ccc(F)cc1 | 6.6 | 27.8* | -14.4 | -10.7 | 7.8 | 22.4
CC(=O)c1ccc(NC(=O)CSc2nnc(NC(=O)c3ccco3)s2)cc1 | 6.6 | 1.0 | 21.4* | 20.1 | 0.5 | 0.7
C/C(N)=C(/C#N)C(=O)COC(=O)Cc1coc2ccc3ccccc3c12 | 19.4* | -0.9 | -11.1 | 1.9 | 2.8 | 15.2
CCOC(=O)Cc1csc(NC(=O)c2ccc(NC(C)=O)cc2)n1 | 0.8 | -11.9 | 8.0 | 10.0 | -14.9 | 2.6
OC(CCCN1CCCCC1)(c1ccccc1)c1ccc(C(F)(F)F)cc1 (centres undefined) | 1.4 | 49.8* | -10.8 | -4.6 | 3.9 | 5.2
CC(=O)Oc1ccc(C(=O)Nc2cccc(-c3nnc(-c4ccco4)o3)c2)cc1 | 23.7* | -8.2 | -4.0 | 6.7 | 0.6 | 6.1
Fc1ccc(Nc2cncc(-c3ccsc3)c2)cc1Cl | 1.7 | 18.1 | -4.0 | 8.2 | 3.0 | 4.5
CCOCCc1nnc(NC(=O)Cc2ccccc2)s1 | 0.1 | 0.2 | 11.7 | 0.5 | -5.9 | -0.7
CC(=O)Oc1ccccc1Cn1c(C)c(C(=O)NCc2ccc(F)cc2)sc1=O | 5.0 | 6.6 | -3.4 | 16.5 | -7.0 | 10.1
O=C(Nc1cccc(C(F)(F)F)c1)C1Cc2c(-c3ccccc3)ccnc2O1 (centres undefined) | 10.6 | -0.2 | -4.0 | 11.3 | 1.9 | 6.2
O=S(=O)(c1ccc(Cl)nc1)N1CCC(Cc2ccccc2)CC1 | 0.6 | -23.3 | 9.7 | 7.4 | -15.4 | 1.1
CC(C)CC(=O)Nc1nnc(S(=O)(=O)N2c3ccccc3CC2C)s1 (centres undefined) | -0.2 | -29.8 | 3.2 | 20.4 | -20.1 | 0.3
CCn1c(NCc2cccs2)nc2ccccc21 | -0.2 | -2.6 | 14.0 | 1.2 | -11.7 | 1.2
O=C(COC(=O)/C=C/c1ccccc1)NCCC1=CCCCC1 | 1.6 | -5.6 | 6.4 | 13.2 | -12.3 | 1.3
CC[n+]1c(/C=C/c2cc([N+](=O)[O-])ccc2O)ccc2ccccc21 | 0.1 | 4.0 | -5.1 | -5.7 | 23.9* | 1.8
CCN(CC)S(=O)(=O)c1ccc(N2CCOCC2)c(NC(=O)c2[nH]c(C)c(C(C)=O)c2C)c1 | 1.6 | -3.1 | 28.9* | -0.1 | -4.5 | 9.3
Cn1c(CSCc2ccc(Cl)cc2)nnc1SCC(=O)Nc1nccs1 | 4.2 | 1.9 | -1.3 | 17.9 | -9.3 | 5.7
N#CC1=C(N)C(C#N)(C#N)[C@H](c2ccncc2)[C@H]2CN(C(=O)OCc3ccccc3)CC=C12 | -0.4 | -7.6 | 34.8* | 10.7 | -8.4 | -1.3
